Some test systems named below: NCI-H226 lung; NCI-H322M lung; HOP-62 NSCLC; NCI-H460 lung; HOP-92 NSCLC; NCI-H522 lung; A549/ATCC NSCLC; 786-0 renal; COLO 205 colon; NCI-H23 lung.
Experiment in all cases: NCI-60 one-dose screen, 48 h (100 = growth as untreated, 0 = no growth, -100 = all killed)
What all share (conditions): 10 µM unless noted

About 83,000 compounds went through this panel and 20% of them were active in at least one assay; those are over-represented in the sample as a whole.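 The endpoint reported here, percent growth, reads 100 for growth as untreated, 0 for no net growth and -100 for all cells dead.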 Unmarked numbers belong to inactive results. Activity calls are given as the source filed them. The calls were made as follows: active = growth percent below 10; inactive = the rest.

For `COC(OC)C1=C(C)OC(N)=C(C#N)C12C(=O)Nc1ccccc12` (configuration not stated), the growth in the experiment with NCI-H226 lung is 90.2%; in the experiment with NCI-H322M lung, 98.3%; in the experiment with HOP-62 NSCLC, 111%; in the experiment with NCI-H460 lung it was 97.2%; with HOP-92 NSCLC it was 118%; in the experiment on NCI-H522 lung, 6.48% (active). The growth was 114% in the experiment on A549/ATCC NSCLC, 113% in the experiment with 786-0 renal and 102% in the experiment on COLO 205 colon.

As to `CC1=C(C(=O)OC(C)C)C(c2cccc(O)c2)NC(=S)N1` (configuration not stated), the growth with NCI-H226 lung is 101%; with NCI-H322M lung it was 103%; in the experiment with HOP-62 NSCLC it was 95.9%; with NCI-H460 lung, 110%; in the experiment with HOP-92 NSCLC, 110%; with NCI-H522 lung, 91.8%. The growth was 103% with A549/ATCC NSCLC, 106% with 786-0 renal and 107% in the experiment on COLO 205 colon.

Regarding `CCN(CC)c1ccc(/C=N/Nc2nc(-c3ccc(C)cc3)cs2)c(O)c1`, the growth in the experiment on NCI-H226 lung was 63.7%; with NCI-H322M lung, 98.1%; with HOP-62 NSCLC it was 109%; with NCI-H460 lung, 111%; with HOP-92 NSCLC, 108%; in the experiment on NCI-H522 lung, 65.2%. In addition, the growth was 92.2% in the experiment with A549/ATCC NSCLC, 96.2% in the experiment with 786-0 renal and 110% in the experiment with COLO 205 colon.

With `Cc1ccc(S(=O)(=O)c2nc(S(=O)(=O)c3ccc(C)cc3)c(N3CCC(O)CC3)s2)cc1`, the growth was 62.5% in the experiment on NCI-H23 lung; 84.6% in the experiment on NCI-H226 lung; 46.2% with NCI-H460 lung; 19.7% in the experiment on NCI-H522 lung; 62.1% in the experiment on A549/ATCC NSCLC; 77.1% in the experiment with 786-0 renal. Moreover, the growth with COLO 205 colon is 98%.

Consider `Cn1cc(-c2nnc(N)nc2-c2c[nH]c3ccc(Br)cc23)c2cc(Br)cnc21`, for which the growth is 74% with NCI-H226 lung; 71.5% in the experiment with NCI-H322M lung; 70.7% with HOP-62 NSCLC; 62.1% in the experiment on NCI-H460 lung; 43.4% in the experiment on HOP-92 NSCLC; 6.2% (active) in the experiment on NCI-H522 lung. In addition, the growth is 59.5% in the experiment on A549/ATCC NSCLC, 46.2% with 786-0 renal and 66.6% in the experiment with COLO 205 colon.

For `C#CCOc1ccc(/C=N/Nc2nc(-c3ccc(F)cc3)cs2)cc1OC`, the growth with NCI-H226 lung is 54.1%; in the experiment on NCI-H322M lung it was 83.1%; with HOP-62 NSCLC it was 86.9%; in the experiment on NCI-H460 lung, 77.4%; in the experiment on HOP-92 NSCLC, 34.2%; in the experiment on NCI-H522 lung it was 46.9%. The growth in the experiment on A549/ATCC NSCLC was 72.9%; with 786-0 renal, 84.4%; with COLO 205 colon it was 68.9%.

Take `COc1cc(-c2nc3ccc(C)cc3[nH]2)ccc1OCc1nnc(-c2ccc(Br)cc2)o1`: the growth in the experiment on NCI-H226 lung was 57.5%; in the experiment on NCI-H322M lung it was 65.6%; in the experiment on HOP-62 NSCLC, 48%; in the experiment with NCI-H460 lung, 31.3%; in the experiment on HOP-92 NSCLC, 18.8%; in the experiment with NCI-H522 lung, 8.24% (active). For the same compound, the growth with A549/ATCC NSCLC is 49.8%; in the experiment on 786-0 renal, -50.8% (active); with COLO 205 colon it was 3.01% (active).

For the compound `C#CCOc1cc(N(CC)CC)ccc1C(C(=O)NC(C)(C)C)N(C(=O)C1CCc2cc(F)ccc2O1)c1ccccc1F` (configuration not stated), the growth with NCI-H226 lung is 34.4%; with NCI-H322M lung it was 72.2%; in the experiment on HOP-62 NSCLC it was 49.5%; in the experiment on NCI-H460 lung, 30.1%; in the experiment with HOP-92 NSCLC it was 18.6%; with NCI-H522 lung, 31.2%. In addition, the growth is 35.2% in the experiment with A549/ATCC NSCLC, 44.1% with 786-0 renal and 12.9% in the experiment on COLO 205 colon.

In the case of `Cc1ccc(C(=O)C(c2c[nH]c3ccccc23)c2c[nH]c3ccccc23)cc1`, the growth in the experiment on NCI-H226 lung is 38.9%; with NCI-H322M lung it was 81.8%; in the experiment with HOP-62 NSCLC it was 89.9%; in the experiment on NCI-H460 lung it was -6.44% (active); with HOP-92 NSCLC it was 89.9%; in the experiment on NCI-H522 lung, -1.59% (active). The results for the growth in the experiment on A549/ATCC NSCLC, in the experiment on 786-0 renal and with COLO 205 colon were 49%, 32% and -45.7% (active), respectively.

For `COc1ccc(NC(=O)[C@@H](N)Cc2ccccc2)cc1C(=O)Nc1cccc(C2CC(=O)c3c(cc(OC)c(OC)c3OC)O2)c1` (some centres not stated), the growth in the experiment on NCI-H226 lung was 69.8%; in the experiment with NCI-H322M lung it was 79.3%; in the experiment on HOP-62 NSCLC, 86.8%; in the experiment on NCI-H460 lung, 54.7%; with HOP-92 NSCLC, 44.4%; in the experiment on NCI-H522 lung, 39.6%. Besides, the growth with A549/ATCC NSCLC was 68.9%; with 786-0 renal, 72.2%; with COLO 205 colon it was 78.4%.

Regarding `CCOC(=O)COc1c(OC)c(OC)cc2oc(-c3cccc(C(=O)Nc4ccc(Cl)cc4)c3)cc(=O)c12`, the growth in the experiment on NCI-H226 lung is 76.2%; in the experiment on NCI-H322M lung it was 108%; with HOP-62 NSCLC, 54.9%; in the experiment with NCI-H460 lung, 83.5%; in the experiment on HOP-92 NSCLC, 52.6%; in the experiment on NCI-H522 lung, 46%. The growth was 77% in the experiment on A549/ATCC NSCLC, 49.5% in the experiment on 786-0 renal and 39.8% in the experiment on COLO 205 colon.

`C#CCOc1ccc(/C=N/Nc2nc(-c3cc4cc(Br)ccc4oc3=O)cs2)cc1OC`: the growth with NCI-H226 lung was 29.8%; with NCI-H322M lung, 77.8%; in the experiment on HOP-62 NSCLC, 51.7%; with NCI-H460 lung it was 43.4%; with HOP-92 NSCLC, 45.5%; with NCI-H522 lung it was 34.3%. Moreover, the growth with A549/ATCC NSCLC is 49.5%; with 786-0 renal, 50.8%; in the experiment on COLO 205 colon, 88.1%.

Turning to `Cn1cc(-c2cc3nc(-c4cn(C)c5ncccc45)cc(N)n3n2)c2cc(Cl)ccc21`, the growth in the experiment on NCI-H23 lung is -66.6% (active); in the experiment on NCI-H226 lung it was 1.56% (active); in the experiment with HOP-62 NSCLC it was -94.2% (active); with NCI-H460 lung it was -70% (active); in the experiment on NCI-H522 lung, -85.1% (active); in the experiment with A549/ATCC NSCLC it was -4.13% (active). Further, the growth is -90.4% (active) in the experiment with 786-0 renal and -93.7% (active) in the experiment on COLO 205 colon.

As to `COc1cc(OC)c2c3nc4cc(C)c(C)cc4nc3n(CCN(C)C)c2c1`, the growth is 67.4% in the experiment with NCI-H23 lung; 72.4% with NCI-H226 lung; 70.9% in the experiment on HOP-62 NSCLC; 53.7% in the experiment with NCI-H460 lung; 56.2% in the experiment with NCI-H522 lung; 8.98% (active) in the experiment with A549/ATCC NSCLC. In addition, the growth in the experiment on 786-0 renal was 50.7%; with COLO 205 colon, 48.4%.

(Values after PubChem BioAssay (NCI).)
